Bioassay records as filed in PubChem BioAssay.
HCV inhibitor: HCV inhibition; Huh7.5.1 HCVcc-Cre infection, luciferase reporter, 44 h; Potency, µM (titrated, usually from 41.8 µM), for the others: top-dose activity change, negative = inhibition, hits mostly inhibitors; 340,000 tested, 3.4% active; active means well fitted inhibition curve with a large enough effect; inconclusive means small, poorly fitted or top-dose-only effect, or another doubt; inactive means no such curve, though single readings can be large or run the other way; further: potency means the concentration at half of the fitted maximal effect
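HCVcc-Cre virus at an moi near 0.5 was added right after compound to cells cultured 4 h from seeding (1,000 cells/well). Luciferase activity was determined 44 h later, 15 min after substrate addition at RT.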
Vaccinia mCherry: vaccinia inhibition (mCherry reporter). Vaccinia virus mCherry reporter infection, fluorescence. Potency, µM (titrated, usually from 36.5 µM), for the others: at the top dose activity change, negative = inhibition, most hits filed as inhibitors. 310,000 tested, 0.63% active; calls by dose curve; tested in A549 cells; further: potency means the concentration at half of the fitted maximal effect; nearly all actives have a fitted effect of over 35% in size
Vaccinia Venus: vaccinia inhibition (Venus reporter); 330,000 tested, 0.46% active; Potency, µM (titrated, usually from 36.5 µM), without a hit: at the highest dose activity change, negative = inhibition, actives largely listed as inhibitors; AID 720580; Vaccinia virus Venus reporter expression, fluorescence; calls by dose curve; tested in A549 cells; further: potency means the concentration at half of the fitted maximal effect; nearly all actives have a fitted effect of over 30% in size
HCMV inh: human cytomegalovirus inhibition | activity change, negative = inhibition, % at 57.5 µM | HFF cells, HCMV-luciferase reporter, 72 h; active compounds read low | 410,000 tested, 4.5% active | AID 1259415; in the data active means activity change below about -60%; inconclusive means no clear call, values can overlap the other calls; inactive means above about -39%
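Steps: HFFs plated, 16 h 37C; compounds added; HCMV-luciferase added to MOI 1 PFU/cell; 72 h 37C; OneGlo reagent, 5 min room temperature; luminescence read, normalized to controls.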
FMDV inh: foot and mouth disease virus antiviral activity; FMDV antiviral cell-based qHTS; Potency, µM (top dose mostly 57.9 µM), for the others: at the highest dose activity change, negative = inhibition, actives largely listed as inhibitors; 410,000 tested, 1.2% active; calls by dose curve; tested in HEK293T cells; further: read-out not given here; potency means the concentration at half of the fitted maximal effect; nearly all actives have a fitted effect of over 45% in size
Starred values were filed as active, the others as inactive; i = inactive; ? = inconclusive; . = no result shown; + = active, no number; [ ] = another dose, or the depositor's remark. Shown are actives, neighbours in structure and some others; about 7.3% of the full set was active somewhere. On the % scale 0 is the no-effect control and ±100 the full control effect.

SMILES	HCV inhibitor	Vaccinia mCherry	Vaccinia Venus	HCMV inh	FMDV inh
NC(=O)C1CCCN(Cc2ccc3c(c2)CN(Cc2cn[nH]c2-c2ccc(F)cc2)CCO3)C1 (stereo not drawn)	.	-19%	-17%	.	-7%
Cn1nc(C(F)(F)F)c2cc(C(=O)Nc3ccc(F)c(Cl)c3)sc21	?	-15%	-8%	-75*	?
O=C(Nc1cccn(Cc2c(F)cccc2Cl)c1=O)NC1CCCCC1	?	.	.	?	-4%
CCOC(=O)CNS(=O)(=O)c1ccc(S(=O)(=O)NC2CC2)cc1	9%	-14%	-6%	19	46%
O=C(Nc1ccc2nn(-c3ccccc3)nc2c1)c1cc2ccccc2o1	.	-7%	-10%	4	-14%
C[C@@H]1CN([C@H](C)CO)C(=O)c2cc(Br)cnc2O[C@H]1CN(C)C(=O)Cc1ccncc1	.	?	1.3µM*	-6	-5%
Cc1cccc(NC(=O)CSc2nc3sc(C)cc3c(=O)n2C)c1	-11%	-4%	-13%	-35	-15%
COc1ccc(-n2c(C)c(C(C)=O)c3cc(OC(=O)c4ccc(C)cc4)ccc32)cc1	.	-2%	0%	-75*	-18%
Cc1ccc(S(=O)(=O)CC(N)=O)cc1	7%	-4%	2%	-2	.
CCc1ccc(CN(C(=O)c2cc(=O)c3ccc(C)cc3o2)C2CCS(=O)(=O)C2)cc1 (stereo not drawn)	.	-9%[7.34 µM]	-15%[7.34 µM]	-34	-10%
CCC(C)c1ccc(NC(=S)NCc2ccccc2OC)cc1 (stereo not drawn)	-24%	-7%	-16%	?	18%
Cn1cc(C(=O)CCl)c2ccccc21	7.9µM*	.	.	-98*	22µM*
CCOc1ccc(CNC(=O)C2CCN(S(=O)(=O)c3cn(C)cn3)CC2)cc1OC	.	-13%	-9%	0	-3%
CC(C(=O)NC1CCCC1)n1c(-c2ccccn2)nc2ccccc21 (stereo not drawn)	.	17%	-2%	-12	-5%
O=C(Nc1cccc2[nH]ncc12)c1ccc(F)cc1	8%	.	.	-76*	62%
O=C(Nc1ccc2c(c1)OCCO2)c1ccccc1Cl	.	-11%	-4%	57	28%
COc1ccc(CN(C)Cc2c(O)ccc3ccccc23)cc1	2%	-26%	-10%	18	-10%
NS(=O)(=O)c1ccc(CCNC(=O)CCNS(=O)(=O)c2ccccc2C(F)(F)F)cc1	15%	i	-7%	4	3%
CC(C)c1ccc(/C=C/C(=O)NC(=S)Nc2ccc(CN3CCOCC3)cc2)cc1	?	i	-12%	?	20µM*
Cc1ccc(CN2CCN(CC(=O)Nc3ccc(C)c(C)c3)S2(=O)=O)cc1	.	-8%	-12%	+	-2%
CCCOc1ccc(CNC(=O)Cn2c(=O)oc3ccccc32)cc1	?	-6%	-1%	6	-17%
CCOC(=O)N1CCN(C(=O)C[C@@H]2C[C@@]3(C(=O)OCC)CCC=C3N(Cc3cccc4ccccc34)C2=O)CC1	.	-5%	-5%	29	-20%
O=C(c1cnc(N2CCCCC2)c2ccccc12)N1CCN(c2ccc(Cl)cc2)CC1	.	-1%	-22%	-26	?
O=C(Nc1ccc(F)cc1)Nc1csc2ccccc12	2%	?	?	-75*	48%
O=C1C(=O)c2ccccc2C([O-])=C1[n+]1ccccc1	6%	.	.	-36	22µM*
SMILES	HCV inhibitor	Vaccinia mCherry	Vaccinia Venus	HCMV inh	FMDV inh
C[C@H]1CN([C@@H](C)CO)C(=O)c2cc(C#Cc3ccccn3)cnc2O[C@@H]1CN(C)Cc1ccccc1	.	6%	-11%	0	-7%
CN1CCN(CC(=O)Nc2ccccc2C(F)(F)F)CC1	8%	.	.	29	-13%
Clc1ccc2c(NCCNC3CCCCC3)ccnc2c1	7.9µM*	-13%	?	-84*	-20%
C#CCN(C[C@@H]1[C@@H](OC(=O)NCc2ccco2)[C@@H](OC(=O)NCc2ccco2)Cn2c(=O)ccc(=O)n21)S(=O)(=O)c1ccc(C)cc1	.	?	7.9µM*	-101*	6.3µM*
COc1cccc(N2CCN(C(=O)CN(c3ccc(C)cc3)S(=O)(=O)c3c(C)n[nH]c3C)CC2)c1	0%	?	-16%	17	0%
COc1ccccc1C(=O)NC(=O)COC(=O)CCS(=O)(=O)c1ccc(C)cc1	9%	.	.	-16	1%
Fc1ccc(C(OCCN2CCCC2)c2ccc(F)cc2)cc1	?	-5%	-16%	-25	-24%
CN(C)c1ccc(C(=O)Nc2cccc(S(=O)(=O)N3CCCC3)c2)cc1	?	.	.	12	25%
CCN1C(=NCC2CC2)N[C@@H](c2cccc(C(F)(F)F)c2)C(C(=O)OC)=C1C	?	-8%	-25%	.	?
CN1CCN(Cc2c(C(=O)N/N=C/c3cccc(Br)c3)nnn2-c2nonc2N)CC1	9%	.	.	-60*	-17%
O=C(O)CC1S/C(=N\N=C2CCCCCCC2)N(c2ccccc2)C1=O (stereo not drawn)	11%	2%	-6%	-104*	-11%
CCOc1cc(/C=C2\SC(=N)N(c3nccs3)C2=O)ccc1OCCN1CCOCC1	-11%	11µM*	?	-70*	?
COc1cccc(CN(C)CC(=O)Nc2cccc(S(N)(=O)=O)c2)c1OC	-6%	-25%	-5%	?	3%
CCOc1cccc(=NC2CCCCC2)c2c(C)n(C)c(C)c12	?	20µM*	?	-110*	11µM*
CCNc1ncc2nc(-c3cc(F)cc(F)c3)c(=O)n(C[C@H]3CCCO3)c2n1	.	.	.	.	-4%
C#Cc1cccc(Nc2nc(NCc3ccccc3OC)nc3ccsc23)c1	.	?	?	-79*	32µM*
Cc1cc(C)nc(Sc2nc(Cl)nc(N(c3ccccc3)c3ccccc3)n2)n1	?	-18%	-8%	90	35µM*
Nc1nonc1-n1nnc(C(=O)N/N=C/c2cccc(O)c2)c1CN1CCCC1	6%	-17%	-21%	-24	-11%
O=C(Nc1ccc(F)cc1)Nc1ccccc1N1CCCCC1	11µM*	.	.	-71*	?
COc1ccc(C(=O)Cn2cc[n+](C)c2)cc1	11µM*	-27%	-17%	-8	2%
COCC(=O)N1CCC2(CC1)CN(c1cccc(-c3ccccc3)c1)C2	.	.	.	.	-15%
OC(CCN1CCCC1)(c1ccccc1)C1CCCCC1 (stereo not drawn)	3%[8.37 µM]	-17%	-17%	-60*	0%
COc1ccc(S(=O)(=O)N2CCC(Oc3ccc(-n4cnnn4)cc3)CC2)cc1OC	.	-16%	-22%	-64*	-29%
CC1(C(=O)Nc2ccc(Cl)cc2)Cc2c(-c3ccc(C(N)=O)cc3)ccnc2O1 (stereo not drawn)	.	14%	-5%	-18	-11%
C(=C\c1ccccc1)/CN1CCN(C(CCc2ccccc2)c2nnnn2C2CCCCC2)CC1 (stereo not drawn)	.	25%	-8%	-40	0%
CCN(C(=O)COC(=O)c1cc([N+](=O)[O-])ccc1N1CCOCC1)C1CCCCC1	-17%	-3%	-17%	4	-24%
O=C(Nc1cccc(F)c1)c1ccc(Br)o1	-10%[8.37 µM]	-10%	-3%	-97*	52%
Cc1ccc(C(CNC(=O)Nc2ccc(Cl)cc2)N2CCN(C)CC2)cc1 (stereo not drawn)	13µM*	-25%	-19%	-21	-17%
COc1ccc(CNC(=O)[C@H](C)N2C(=O)N3CCc4c([nH]c5ccccc45)[C@@]3(C)C2=O)cc1OC	3.5µM*	-21%	-19%	?	32µM*
COc1ccccc1NC(=O)CSc1nc2ccccc2c(=O)n1C	-5%	.	.	?	14µM*
